Drawing on PubChem BioAssay (EPA / NIEHS), this text covers outcome and AC50 for 26 compounds.

Records with an inconclusive call do not appear. Activity calls are given as the source filed them. The calls were made as follows: active = hit-call score of the fitted dose curve at least 0.9, where 1 is the maximum; inconclusive = response in the unintended direction; inactive = score below 0.9.

Chain of Peroxisome proliferator-activated receptor gamma (Homo sapiens) (P37231 whole entry, looked up): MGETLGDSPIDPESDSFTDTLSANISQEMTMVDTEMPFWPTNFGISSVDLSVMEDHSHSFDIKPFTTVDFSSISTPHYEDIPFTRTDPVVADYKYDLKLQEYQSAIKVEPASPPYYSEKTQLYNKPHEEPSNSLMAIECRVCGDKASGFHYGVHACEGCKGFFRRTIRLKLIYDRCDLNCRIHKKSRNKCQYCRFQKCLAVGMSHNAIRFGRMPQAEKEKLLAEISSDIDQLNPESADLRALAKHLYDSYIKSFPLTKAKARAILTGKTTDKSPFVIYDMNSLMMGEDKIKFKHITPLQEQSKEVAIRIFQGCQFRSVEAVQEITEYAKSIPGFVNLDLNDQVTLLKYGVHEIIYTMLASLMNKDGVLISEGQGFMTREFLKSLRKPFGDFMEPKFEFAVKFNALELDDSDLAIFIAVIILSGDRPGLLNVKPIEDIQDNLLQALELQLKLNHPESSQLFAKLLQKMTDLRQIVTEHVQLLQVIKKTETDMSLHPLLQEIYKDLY

The assay concerns the target Peroxisome proliferator-activated receptor gamma (Homo sapiens) (UniProt P37231). The assay is described as follows: ATG_PPARg_TRANS: Attagene TRANS-FACTORIAL HepG2 Assay for human Peroxisome Proliferator-activated Receptor-gamma (PPARg) (AID 2283007). Summed up: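 Multiplexed reporter transcription units in HepG2, 24 h dosing, reporter transcripts quantified by fluorescent RT-PCR and capillary electrophoresis. Increase over DMSO scored.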
As to `CCc1cccc(C)c1N`, the compound was classed as inactive. Same read-out and setting: then `CC(=O)CCC1=C(C)CCCC1(C)C`, with “inactive”. Regarding `COc1ccc(-c2coc3cc(O)cc(O)c3c2=O)cc1`, the AC50 was 27.1 µM (active). Consider `CN(C)Cc1cc(CN(C)C)c(O)c(CN(C)C)c1`, for which the call was inactive. On to `CC=CC(=O)OCC(C)C`, for which the result was inactive. The same measure, in the same setting: then `CC1C(C)(C)C2=C(C(=O)CCC2)C1(C)C` (stereo unspecified), with “inactive”. For the compound `O=C(Nc1ccccc1)c1cc(Cl)ccc1O`, the AC50 is 13 µM (active). `CN(C)c1ccc2nc3ccc(=[N+](C)C)cc-3sc2c1`: the concentration at half-maximal activity (AC50) was 12.1 µM (active). With `CC(=O)c1ccc(S(=O)(=O)NC(=O)NC2CCCCC2)cc1`, the compound was classed as inactive. In the case of `CC1=NN(c2ccc(S(=O)(=O)O)cc2)C(=O)C1N=Nc1ccccc1` (stereo unspecified), the compound was called inactive. The same measure, in the same setting: then `O=c1c(O)c(-c2ccc(O)cc2O)oc2cc(O)cc(O)c12`, with “inactive”. For `CC(=O)CCC=C(C)C`, the outcome was inactive.

In the case of `CC1OC(=O)C(C)OC1=O` (stereo unspecified), the outcome was inactive. Same read-out and setting: then `CCCCCCCC(=O)OCC(COC(=O)CCCCCCC)OC(=O)CCCCCCC`, with “inactive”. `C=CCNCC=C`: the outcome was inactive. For the compound `Nc1ccnc(=O)[nH]1`, the call was inactive. Same read-out and setting: then `CCC(C)N` (stereo unspecified), with “inactive”.

`CCCCCCCCCCCCCC(=O)OC(C)C`: the outcome was inactive. On the same count and under the same terms, then `CC(=O)C(C)C`, with “inactive”; and `CC(C)=CCCC(C)=CC#N`, with “inactive”; and `COC(Cc1ccccc1)OC`, with “inactive”. Same read-out and setting: the entry for `O=C1c2ccccc2C(=O)c2cc(S(=O)(=O)O)ccc21` is “inactive”; for `CC(=O)OCC=C(C)C` it is “inactive”; for `O=C1CCCCC1C1CCCCC1` (stereo unspecified) it is “inactive”. In the case of `CC(=O)OC/C=C(/C)CCC=C(C)C`, the compound was classed as inactive.

For the compound `CCCCCCCCCCCC(=O)OCC`, the call was inactive.
